Data: article PMC7819943, “Rice protein-binding microarrays: a tool to detect cis-acting elements near promoter regions in rice”
Over roughly 68,000 sequences, “fluorescence intensity (a.u.)” has its median near 9,100; the highest 2% begin near 16,000. The entries come from a sample that favours the highest values as a whole.

biological target: OsWRKY34 (Oryza sativa, UniProt Q0JBA9 1-250); experiment: protein-binding microarray (RPBM); PBS, 2% BSA, 51.3 ng/ul salmon testes DNA, 50 uM zinc acetate, 200 nM TF, 25 C, 1 h; high values mean tight binding; settings: protein: recombinant; tags: N-terminal polyhistidine and DsRed monomer fusion (pET32a); label: CyDye5-dUTP incorporated in the synthesized complementary strand; 3' TTTTT single-stranded linker to array surface; dsDNA, one strand shown
Sequence (Q0JBA9 entry or part of it): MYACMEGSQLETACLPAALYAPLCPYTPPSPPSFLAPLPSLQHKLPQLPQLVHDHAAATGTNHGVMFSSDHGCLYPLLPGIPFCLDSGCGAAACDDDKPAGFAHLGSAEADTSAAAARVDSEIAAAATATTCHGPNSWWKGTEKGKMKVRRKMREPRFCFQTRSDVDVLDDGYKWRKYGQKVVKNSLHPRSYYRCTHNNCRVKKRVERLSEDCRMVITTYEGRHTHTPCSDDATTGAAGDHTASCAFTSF
Method in brief: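 Using Ni–NTA, transcription factors fused N-terminally to polyhistidine and DsRed were purified after expression in E. coli BL21-CodonPlus. These were incubated at 200 nM with a blocked, double-stranded custom Agilent array for 1 h at 25 °C in a buffer containing 50 µM zinc acetate, and the array was washed. The binding signal is per-feature fluorescence intensity (arbitrary units) on an Axon 4000B scanner.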

Sequence | binding signal
CCTTTTGTTTTTGGGGCTTGTAGTTTTTGGAAATTTGGGGCGGAGTCACCTAGTGCAG | 18300 fluorescence intensity (a.u.)
CACAGCGTCCACACCCGCGCCGCCGCCGCCCTCACCCTCGCGGAGTCACCTAGTGCAG | 8760 fluorescence intensity (a.u.)
ACTAGTTGAAGGAGTTGGGGCTATAAATGGGTGGTGCTATCGGAGTCACCTAGTGCAG | 10900 fluorescence intensity (a.u.)
CTCCGGTGGGTCGGGTCTGGGCGGGGTGCGCGTGGGGATGCGGAGTCACCTAGTGCAG | 18200 fluorescence intensity (a.u.)
GGAGAGTAGCAGTGTGGTTGATGATGGTGTTCTTGCTACTCGGAGTCACCTAGTGCAG | 9890 fluorescence intensity (a.u.)
CGGCGGAGGAGGAGGAGGAGGGGTGGGGAAGAAGAGGGGACGGAGTCACCTAGTGCAG | 22800 fluorescence intensity (a.u.)
ATCCTCTCCCGCACCAGCTATAAACCGCCACACGCCCTCGCGGAGTCACCTAGTGCAG | 8650 fluorescence intensity (a.u.)
CAGCGACGGTGGGGAGGTGGGCGTGGGCGGTTGCCGGCGGCGGAGTCACCTAGTGCAG | 11200 fluorescence intensity (a.u.)
CCGGCAAAAGTCTCTCCATCTTGTCATCGTCTTCTCCAGCCGGAGTCACCTAGTGCAG | 8410 fluorescence intensity (a.u.)
TTCATAGCCGCCGCATCTCCTTCTCTTCGACTTTTCTCCTCGGAGTCACCTAGTGCAG | 9080 fluorescence intensity (a.u.)
TCTTTCTTCCATTGCACCTAGCTTTCATCTTCTTCTCTTCCGGAGTCACCTAGTGCAG | 14200 fluorescence intensity (a.u.)
AGCTTGGTTTCTGGGTTGGGTTGGGTTTGGTTGCGTTGCGCGGAGTCACCTAGTGCAG | 22700 fluorescence intensity (a.u.)
TGTCGGTGTCGGTGGGCGGGGATTCGCGGTAGTGGTGGAACGGAGTCACCTAGTGCAG | 19700 fluorescence intensity (a.u.)
TGAAGCATGTGGTGGGCATTTTCGTCTTTCTCGAATTCATCGGAGTCACCTAGTGCAG | 9980 fluorescence intensity (a.u.)
GTCTGAGTACACTTCTGAGGCTTCTTTGGTCGTTTTGGCCCGGAGTCACCTAGTGCAG | 9790 fluorescence intensity (a.u.)
GCATTAGAACGAGCGCACCCACTTTCAGTTCTCAAATTATCGGAGTCACCTAGTGCAG | 8670 fluorescence intensity (a.u.)
CGGGCTCTGGTTTTACCGAATAAATGCTCTGGGCCTAATACGGAGTCACCTAGTGCAG | 8020 fluorescence intensity (a.u.)
CCATTACCAGAACAGAACAGCAGGTTTTAACCTAACATTCCGGAGTCACCTAGTGCAG | 8110 fluorescence intensity (a.u.)
TCCTGTGTTTTTTCTGTGTTTTGCAATCCTCTGTTTTACACGGAGTCACCTAGTGCAG | 10900 fluorescence intensity (a.u.)
CCAAGCTTGTCGTGCCCGTATGTTCGCGTCCATCGTTGACCGGAGTCACCTAGTGCAG | 19800 fluorescence intensity (a.u.)
ACCCTCGGACCGGTTTTTTTACTATGCCTCAAACATGTTCCGGAGTCACCTAGTGCAG | 9800 fluorescence intensity (a.u.)

Sequence | binding signal
TTGGCGAGCGAGCTGTGTGGTGGTGGTGGTGGGTGAGTGGCGGAGTCACCTAGTGCAG | 13600 fluorescence intensity (a.u.)
CGCCGGTTGCTTCCATATACTCTGCTCCTTTTTTTTCTATCGGAGTCACCTAGTGCAG | 9240 fluorescence intensity (a.u.)
GGTTTTCCCTGGATGCCGAGAGGGTTTGGGTGCGCGCCGCCGGAGTCACCTAGTGCAG | 8910 fluorescence intensity (a.u.)
TGCGCCATCTTTTGTCGTCCCGAGGGGATGGGCGGGGTTGCGGAGTCACCTAGTGCAG | 16400 fluorescence intensity (a.u.)
TAGGTGTGGTGTGTGGAGAAGCGGTGGACCGACCGACGACCGGAGTCACCTAGTGCAG | 8450 fluorescence intensity (a.u.)
GGCCCATCTGACCAAGCCCAGCTCGCGTCGTCGTGTTGATCGGAGTCACCTAGTGCAG | 8930 fluorescence intensity (a.u.)
TGGCCGGGAGGGTTGGCCCTTGTGGTTTCGGGGTTTGGTTCGGAGTCACCTAGTGCAG | 15900 fluorescence intensity (a.u.)
GACGAGACCGACGCCGTCATCCTCCTTCTCACGCTACCATCGGAGTCACCTAGTGCAG | 8040 fluorescence intensity (a.u.)
GTGGTTGGTTGGTGCGGTTGCGGCGGGTGATCGAACGATGCGGAGTCACCTAGTGCAG | 12100 fluorescence intensity (a.u.)
GTGTCTTGTGCGTTTGCTCTCTCGCGAACCATTCCACAGACGGAGTCACCTAGTGCAG | 8380 fluorescence intensity (a.u.)
GAAATGAGGGGTGGGATTGGGATTGGGATTGGAAAATGAACGGAGTCACCTAGTGCAG | 11800 fluorescence intensity (a.u.)
CTCCCTCGTCTTTCTGCTGGCCACCACCCTCCCCGTCTTCCGGAGTCACCTAGTGCAG | 12300 fluorescence intensity (a.u.)
TTTAACCTAAACCACATGTGAATTTCTTCTTATGTATTCCCGGAGTCACCTAGTGCAG | 8700 fluorescence intensity (a.u.)
CGGAGGCGAGTGGGTGGGTGGTGGTCCAGTGCGGTGGTGCCGGAGTCACCTAGTGCAG | 9800 fluorescence intensity (a.u.)
ACATTGGGTTGGAGTGGATTATTTTTTTCCTTTGTTTTCCCGGAGTCACCTAGTGCAG | 14200 fluorescence intensity (a.u.)
CCATTCCTCTGTTTACCTCTGCTCTGTATACATACTCCGGCGGAGTCACCTAGTGCAG | 9220 fluorescence intensity (a.u.)
AATTTATGGAGATCATTTTTTTTCTGTTTCAAAGGAAAAACGGAGTCACCTAGTGCAG | 19200 fluorescence intensity (a.u.)
TTGACCTTTTCTCACATGTTTAACCATTCGTCTTATTTAACGGAGTCACCTAGTGCAG | 13500 fluorescence intensity (a.u.)
GCGCGCGTCCCGTCACGTCTTTTCTCCTCGCCTATATGCCCGGAGTCACCTAGTGCAG | 9050 fluorescence intensity (a.u.)
GTTTTGTATGGTTCTCTGGATATATTACTGCCTGTAAATTCGGAGTCACCTAGTGCAG | 8320 fluorescence intensity (a.u.)
TTTGGTTACCGCATTTTTGTGTTCTTCTGTGCAGTTTAGCCGGAGTCACCTAGTGCAG | 8150 fluorescence intensity (a.u.)
